Screens deposited in PubChem BioAssay by Broad Institute.
In the library only some 3.1% were active in any assay of this set; here they are far more common.
C2C12 statin: protects C2C12 myotubes from simvastatin toxicity; rescue of ATP level, % at 7.49 µM; 0.78% of 330,000 active; ATP luminescence, 48 h; scaled: DMSO 0, geranylgeraniol control 100;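 active = mean ATP rescue above about 67%, or every replicate alone reaching that limit, limit read from the data, passing the limit was not always enough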;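 note: myotubes were challenged with 10 µM simvastatin during compound exposure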
EWS-Fli inh: inhibitors of EWS/Fli oncoprotein transcriptional activity. A673 NR0B1-luciferase reporter, viability-normalised. inhibition, % at 12.6 µM. 0.67% of 350,000 active. AID 651661;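 active = mean inhibition of at least 50% after viability correction, with every replicate also passing that limit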;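 note: firefly luciferase signal divided by Alamar Blue viability fluorescence both relative to DMSO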
GSIS activator: primary screen for activators of insulin secretion dependent on glucose, INS-1E cells, GLuc reporter luminescence; INS-1E GLuc reporter insulin secretion, 2-3 h; activation, % at 16.6 µM; 0.61% of 370,000 active;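 active = lowest replicate activation of at least 40%, so every replicate reaches that level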;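 note: 0% = median of neutral control wells and 100% = median of IBMX positive control wells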
miR122 inh: blocks miR-122 activity in Huh7 sensor cells; 0.3% of 340,000 active; activation (reporter increase), % at 12.5 µM; Huh7 miR-122 Renilla luciferase sensor, 48 h; neutral wells = 0, positive control = 100;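 active = mean replicate activation score at least 90 and every replicate individually at or above 90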;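 note: higher luciferase means less miR-122 activity so hits act as miR-122 inhibitors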
PAX8 inh HTS: lowers PAX8-driven luciferase in RMG-I cells | RMG-I TPO-luciferase reporter, SteadyGlo, 24 h | inhibition, % at 12.6 µM | 1.2% of 360,000 active | AID 652154;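 active = mean replicate inhibition at least 60% with every replicate also reaching 60%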;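 note: luciferase light reporting Pax8 driven TPO promoter activity; plate controls were median of neutral control wells for no effect and mitoxantrone controls for full effect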
Env fusion inh: inhibitors of HIV Env-mediated cell fusion. HeLa-JRFL Env/CEM21 cell fusion, luciferase. inhibition, % at 12.3 µM. 1.1% of 360,000 active. AID 651610;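 active = mean replicate inhibition score of at least 50 and every replicate individually at or above 50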;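 note: 0% = plate neutral controls and 100% = maraviroc near 300 nM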
An asterisk follows results filed as active; [ ] = dose if it differs, or a comment.

What do the screens show for `C[C@H](NC(=O)[C@@H]1N[C@@H]2c3ccc(-c4ccc(C(=O)N(C)C)cc4)c(=O)n3C[C@@H]2[C@H]1CO)c1ccccc1`?
C2C12 statin: -5; EWS-Fli inh: 0; GSIS activator: 13; miR122 inh: -1[16.7 µM]; PAX8 inh HTS: 7

What do the screens show for `C[C@H](CO)N1C[C@H](C)[C@H](CN(C)Cc2ccc(Cl)c(Cl)c2)Oc2c(NS(=O)(=O)c3ccc(Cl)cc3)cccc2C1=O`?
C2C12 statin: -36; EWS-Fli inh: 12; miR122 inh: 14[16.7 µM]; PAX8 inh HTS: 83*; Env fusion inh: 91*[16.7 µM]

How did C[C@@H]1CCCCO[C@@H](CN(C)S(=O)(=O)c2cccs2)[C@H](C)CN([C@@H](C)CO)C(=O)c2cc(NC(=O)Nc3cccc4ccccc34)ccc2O1 do in these assays?
C2C12 statin: -22; EWS-Fli inh: 11; GSIS activator: 0; miR122 inh: -18[16.7 µM]; PAX8 inh HTS: 8; Env fusion inh: -11[16.7 µM]

How did CC(C)C[C@@]12C(=O)N(c3cccc(Cl)c3)C(=O)N1[C@H](c1ccc(Br)cc1)[C@@H]1C(=O)N(C(C)(C)C)C(=O)[C@@H]12 do in these assays?
C2C12 statin: 98*; EWS-Fli inh: -12; GSIS activator: -10; miR122 inh: 0; PAX8 inh HTS: -5; Env fusion inh: 91*

What do the screens show for `COc1cccc(C(=O)N2C[C@H]3[C@@H](c4ccccc42)[C@H](CO)N3C(=O)c2ccccc2)c1`?
C2C12 statin: -6; EWS-Fli inh: 4; GSIS activator: 3; miR122 inh: 10[16.7 µM]; PAX8 inh HTS: 11

How did O=[N+]([O-])c1cccc(-c2c(-c3ccccc3)ncc3ccc(F)cc23)c1 do in these assays?
C2C12 statin: 121*; EWS-Fli inh: -68; GSIS activator: 19; miR122 inh: -1; PAX8 inh HTS: -29; Env fusion inh: -11

How did COc1cc2cc(CCO)oc(=O)c2cc1OC do in these assays?
C2C12 statin: -8; EWS-Fli inh: -17; GSIS activator: 31; miR122 inh: -2; PAX8 inh HTS: -8; Env fusion inh: 65*

What do the screens show for `CCC(=O)Nc1cc(-c2cc3ccccc3oc2=O)ccc1OC`?
EWS-Fli inh: -42; GSIS activator: 1; PAX8 inh HTS: -132; Env fusion inh: -54

How did CO[C@H]1CN(C)C(=O)c2ccc(NS(C)(=O)=O)cc2OC[C@@H](C)N(C(=O)C2CCCC2)C[C@H]1C do in these assays?
C2C12 statin: -4; EWS-Fli inh: 1; GSIS activator: -5; miR122 inh: 6[16.7 µM]; PAX8 inh HTS: -13

Results for CCN1CCN(c2ncnc3c2cnn3-c2ccccc2)CC1 ?
EWS-Fli inh: -87; GSIS activator: 2; miR122 inh: 0; PAX8 inh HTS: -145; Env fusion inh: -13

How did Cc1cccc(CN2CCN(CC(=O)NCCCN3CCN(c4ccc(F)cc4)CC3)C2=O)c1 do in these assays?
C2C12 statin: 7; miR122 inh: -2; Env fusion inh: 59*

How did CC(C)c1c(C(=O)N/N=C/c2ccc3c(c2)OCO3)nnn1-c1nonc1N do in these assays?
C2C12 statin: -5; EWS-Fli inh: -35; GSIS activator: -10; miR122 inh: -4; PAX8 inh HTS: -22; Env fusion inh: -3

How did COc1ccc(S(=O)(=O)N2CCOCC2)cc1NC(=O)CSc1ncccn1 do in these assays?
C2C12 statin: 110*; EWS-Fli inh: 14; miR122 inh: -6; PAX8 inh HTS: -1; Env fusion inh: -14

What do the screens show for `CCOC(=O)[C@]12CCCC=C1N(Cc1ccccc1)C(=O)[C@H](CC(=O)NCCCOC)C2`?
EWS-Fli inh: 0; GSIS activator: 10; PAX8 inh HTS: -18; Env fusion inh: 60*

How did O=C(c1ccc2c(c1)OCO2)N1C[C@@H]2N[C@H](C1)C2c1ccc(-c2ccncc2)cc1 (some centres not stated) do in these assays?
EWS-Fli inh: 0; GSIS activator: -16; PAX8 inh HTS: 11

How did CC(C)NC(=O)N(C)C[C@H]1OCCCC[C@@H](C)Oc2ccc(NS(C)(=O)=O)cc2C(=O)N([C@@H](C)CO)C[C@H]1C do in these assays?
EWS-Fli inh: -8; GSIS activator: 26; miR122 inh: 14[16.7 µM]; PAX8 inh HTS: -2; Env fusion inh: -74[16.7 µM]

Results for C/C=C/c1ccc2c(c1)O[C@@H](CN(C)C(=O)C1CCOCC1)[C@@H](C)CN([C@H](C)CO)S2(=O)=O ?
C2C12 statin: 23; EWS-Fli inh: 4; GSIS activator: 12; miR122 inh: -4[16.7 µM]; Env fusion inh: 16[16.7 µM]

What do the screens show for `C[C@@H]1CN([C@@H](C)CO)C(=O)c2cc(NC(=O)c3ccncc3)ccc2O[C@H]1CN(C)Cc1ccncc1`?
C2C12 statin: -2; EWS-Fli inh: 0; GSIS activator: -4; miR122 inh: 8[16.7 µM]; PAX8 inh HTS: 20; Env fusion inh: 67*[16.7 µM]

How did Cc1ccc(NS(=O)(=O)c2ccc(-c3ccc(=O)[nH]n3)o2)cc1N(C)C do in these assays?
C2C12 statin: -6; EWS-Fli inh: -11; GSIS activator: 0; miR122 inh: 0; PAX8 inh HTS: -41; Env fusion inh: -9

Results for CN(CCO)c1cc(Sc2nc3ccccc3s2)c2nonc2c1[N+](=O)[O-] ?
C2C12 statin: -216; EWS-Fli inh: 53*; GSIS activator: 164*; miR122 inh: 0

Results for C[C@@H]1CN([C@@H](C)CO)C(=O)Cc2cc(NC(=O)Cc3ccccc3)ccc2O[C@H]1CN(C)Cc1ccc(C(F)(F)F)cc1 ?
C2C12 statin: 27; GSIS activator: -41; miR122 inh: -11[16.7 µM]; PAX8 inh HTS: 70*; Env fusion inh: 15[16.7 µM]

Results for COc1ccc(NC(=O)N(C)C[C@@H]2Oc3ccc(NS(=O)(=O)c4ccccc4)cc3C(=O)N([C@@H](C)CO)C[C@H]2C)cc1 ?
EWS-Fli inh: -7; GSIS activator: 16; miR122 inh: 5[16.7 µM]; Env fusion inh: -21[16.7 µM]

What do the screens show for `CCC(=O)N1CC2(C1)[C@@H](c1ccccc1)[C@@H](CO)N2CCC(F)(F)F`?
EWS-Fli inh: 3; GSIS activator: 3; PAX8 inh HTS: 5

What do the screens show for `CO[C@H]1CN(C)C(=O)c2ccc(NC(=O)C3CC3)cc2OC[C@H](C)N(Cc2ccc(F)cc2)C[C@@H]1C`?
EWS-Fli inh: -4; GSIS activator: -18

What do the screens show for `CC/C(O)=C1\C(=O)CC(c2ccccc2)CC1=NC(C)C` (configuration not stated)?
C2C12 statin: 11; EWS-Fli inh: -17; GSIS activator: 63*; miR122 inh: 21; PAX8 inh HTS: 9; Env fusion inh: -3

What do the screens show for `Cc1noc(C)c1S(=O)(=O)N(C)C[C@H]1OCCCC[C@@H](C)Oc2ccc(NC(=O)NC(C)C)cc2C(=O)N([C@@H](C)CO)C[C@@H]1C`?
EWS-Fli inh: -13; GSIS activator: 0; miR122 inh: 6[16.7 µM]; PAX8 inh HTS: -1; Env fusion inh: -35[16.7 µM]

How did Cc1ccc(S(=O)(=O)N(C)C[C@@H]2OCCCC[C@H](C)Oc3ccc(NC(=O)Nc4ccccc4)cc3C(=O)N([C@@H](C)CO)C[C@@H]2C)cc1 do in these assays?
EWS-Fli inh: 9; GSIS activator: 2; miR122 inh: 5[16.7 µM]; Env fusion inh: 22[16.7 µM]

Results for COc1ccc(CNCCC(c2ccc(OC(C)C)cc2)c2ccccc2OC)cc1 (configuration not stated) ?
EWS-Fli inh: 48; GSIS activator: 5; PAX8 inh HTS: 68*; Env fusion inh: inconclusive
